Measured values: publication PMC7862700, “An all-to-all approach to the identification of sequence-specific readers for epigenetic DNA modifications on cytosine”

Assays:
Experiment in all cases: DAPPL (digital affinity profiling via proximity ligation, sequencing); 10 mM Tris-HCl pH 7.5, 50 mM NaCl, 1 mM DTT, 4% glycerol, room temperature, 30 min; GST-TFs on glutathione beads, 16-mer random dsDNA library, 0.1% formaldehyde crosslink after washing; high values mean tight binding
FEV = target: T1, FEV (Homo sapiens, UniProt Q99581 1-238); settings: protein: recombinant; tags: N-terminal GST; dsDNA, one strand shown
T1 sequence: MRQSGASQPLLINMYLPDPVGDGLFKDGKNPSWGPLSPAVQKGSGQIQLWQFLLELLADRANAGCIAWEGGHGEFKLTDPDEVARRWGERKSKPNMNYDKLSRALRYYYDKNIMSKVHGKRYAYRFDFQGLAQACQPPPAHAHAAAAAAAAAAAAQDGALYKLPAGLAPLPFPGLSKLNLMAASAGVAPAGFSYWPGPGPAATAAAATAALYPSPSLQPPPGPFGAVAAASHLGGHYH
Outline: (§1)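 Sequencing on an Illumina NextSeq500 followed washing, crosslinking with 0.1% formaldehyde, proximity ligation (BsaI/T4 ligase, 1 h, 37 °C) and PCR amplification of pools that had been incubated for 30 min at room temperature with 200 nmole of a random double-stranded 16-mer DNA library in Tris/NaCl/DTT/glycerol buffer. Each pool held DNA-barcoded human transcription factors, expressed in yeast as GST fusions and captured on glutathione beads, plus a tag-only sample. Binding signal is a hexamer's read frequency for a factor divided by its frequency in the tag-only sample.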

ETV5 = ETV5 (Homo sapiens, UniProt P41161 1-510); settings: protein: recombinant; tags: N-terminal GST; dsDNA, one strand shown
Outline: as §1

HSF1 = HSF1 (Homo sapiens, UniProt Q00613 1-529); settings: protein: recombinant; tags: N-terminal GST; chain copies: 3; dsDNA, one strand shown
Outline: as §1

SPIC = target: T2, SPIC (Homo sapiens, UniProt Q8N5J4 1-248); settings: protein: recombinant; tags: N-terminal GST; dsDNA, one strand shown
T2 sequence: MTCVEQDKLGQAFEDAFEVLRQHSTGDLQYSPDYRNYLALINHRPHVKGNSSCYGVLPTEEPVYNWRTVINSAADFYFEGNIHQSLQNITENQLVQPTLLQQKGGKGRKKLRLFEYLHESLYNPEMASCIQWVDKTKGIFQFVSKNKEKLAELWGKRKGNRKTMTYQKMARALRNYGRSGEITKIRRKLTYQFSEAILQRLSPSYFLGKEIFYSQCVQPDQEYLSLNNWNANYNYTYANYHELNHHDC
Outline: as §1

ELF4 = ELF4 (Homo sapiens, UniProt Q99607 1-663); settings: protein: recombinant; tags: N-terminal GST; dsDNA, one strand shown
Outline: as §1

ELK4 = target: T3, ELK4 (Homo sapiens, UniProt P28324-2 1-405); settings: protein: recombinant; tags: N-terminal GST; dsDNA, one strand shown
T3 sequence: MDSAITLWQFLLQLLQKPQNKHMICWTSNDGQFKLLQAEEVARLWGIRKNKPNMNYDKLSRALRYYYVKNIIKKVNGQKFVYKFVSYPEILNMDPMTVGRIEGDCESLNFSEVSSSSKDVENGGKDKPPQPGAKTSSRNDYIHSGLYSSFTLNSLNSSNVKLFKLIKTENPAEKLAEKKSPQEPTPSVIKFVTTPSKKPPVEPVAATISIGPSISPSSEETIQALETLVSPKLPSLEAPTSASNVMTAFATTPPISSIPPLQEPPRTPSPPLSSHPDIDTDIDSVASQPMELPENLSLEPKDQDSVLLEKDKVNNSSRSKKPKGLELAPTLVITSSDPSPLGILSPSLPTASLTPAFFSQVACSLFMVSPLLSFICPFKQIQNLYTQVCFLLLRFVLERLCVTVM
Outline: as §1

ETV2 = target: T4, ETV2 (Homo sapiens, UniProt O00321 1-342); settings: protein: recombinant; tags: N-terminal GST; dsDNA, one strand shown
T4 sequence: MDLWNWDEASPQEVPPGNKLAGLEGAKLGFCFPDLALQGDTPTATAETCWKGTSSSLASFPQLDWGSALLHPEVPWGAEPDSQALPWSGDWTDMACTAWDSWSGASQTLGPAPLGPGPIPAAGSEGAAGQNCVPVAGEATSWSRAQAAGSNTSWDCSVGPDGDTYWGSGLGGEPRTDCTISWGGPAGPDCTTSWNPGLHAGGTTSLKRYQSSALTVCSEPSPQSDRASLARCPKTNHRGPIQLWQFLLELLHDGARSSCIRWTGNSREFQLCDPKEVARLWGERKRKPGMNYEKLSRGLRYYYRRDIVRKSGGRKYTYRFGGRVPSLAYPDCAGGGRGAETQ
Outline: as §1

ELF3 = target: T5, ELF3 (Homo sapiens, UniProt P78545 1-371); settings: protein: recombinant; tags: N-terminal GST; dsDNA, one strand shown
T5 sequence: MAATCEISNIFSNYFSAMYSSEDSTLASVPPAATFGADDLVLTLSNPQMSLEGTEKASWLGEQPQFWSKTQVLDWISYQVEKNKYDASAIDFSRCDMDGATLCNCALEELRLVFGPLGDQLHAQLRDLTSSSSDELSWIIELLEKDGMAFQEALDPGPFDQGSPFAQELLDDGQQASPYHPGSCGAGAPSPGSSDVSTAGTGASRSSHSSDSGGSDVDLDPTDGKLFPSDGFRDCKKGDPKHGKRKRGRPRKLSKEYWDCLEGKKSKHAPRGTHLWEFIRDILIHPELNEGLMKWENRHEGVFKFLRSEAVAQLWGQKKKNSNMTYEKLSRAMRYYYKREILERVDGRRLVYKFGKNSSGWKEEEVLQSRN
Outline: as §1

CRX = CRX (Homo sapiens, UniProt O43186 1-299); settings: protein: recombinant; tags: N-terminal GST; dsDNA, one strand shown
Outline: as §1

ETV1 = ETV1 (Homo sapiens, UniProt P50549 1-477); settings: protein: recombinant; tags: N-terminal GST; dsDNA, one strand shown
Outline: as §1

ERF = target: T6, ERF (Homo sapiens, UniProt P50548 1-548); settings: protein: recombinant; tags: N-terminal GST; dsDNA, one strand shown
T6 sequence: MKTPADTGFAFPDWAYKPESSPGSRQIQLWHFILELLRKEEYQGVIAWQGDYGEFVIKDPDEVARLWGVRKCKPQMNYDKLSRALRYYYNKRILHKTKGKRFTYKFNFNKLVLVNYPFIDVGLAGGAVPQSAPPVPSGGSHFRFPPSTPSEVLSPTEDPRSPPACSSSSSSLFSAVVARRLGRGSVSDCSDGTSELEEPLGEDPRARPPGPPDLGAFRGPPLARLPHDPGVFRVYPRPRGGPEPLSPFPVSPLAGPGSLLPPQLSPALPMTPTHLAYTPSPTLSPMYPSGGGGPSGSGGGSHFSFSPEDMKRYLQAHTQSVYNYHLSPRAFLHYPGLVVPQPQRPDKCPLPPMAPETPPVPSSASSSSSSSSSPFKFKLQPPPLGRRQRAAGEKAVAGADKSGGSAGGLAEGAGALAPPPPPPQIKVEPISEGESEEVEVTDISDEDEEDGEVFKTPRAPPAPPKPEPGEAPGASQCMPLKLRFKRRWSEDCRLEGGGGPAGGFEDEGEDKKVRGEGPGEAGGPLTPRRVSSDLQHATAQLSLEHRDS
Outline: as §1

ETV3L = target: T7, ETV3L (Homo sapiens, UniProt Q6ZN32 1-361); settings: protein: recombinant; tags: N-terminal GST; dsDNA, one strand shown
T7 sequence: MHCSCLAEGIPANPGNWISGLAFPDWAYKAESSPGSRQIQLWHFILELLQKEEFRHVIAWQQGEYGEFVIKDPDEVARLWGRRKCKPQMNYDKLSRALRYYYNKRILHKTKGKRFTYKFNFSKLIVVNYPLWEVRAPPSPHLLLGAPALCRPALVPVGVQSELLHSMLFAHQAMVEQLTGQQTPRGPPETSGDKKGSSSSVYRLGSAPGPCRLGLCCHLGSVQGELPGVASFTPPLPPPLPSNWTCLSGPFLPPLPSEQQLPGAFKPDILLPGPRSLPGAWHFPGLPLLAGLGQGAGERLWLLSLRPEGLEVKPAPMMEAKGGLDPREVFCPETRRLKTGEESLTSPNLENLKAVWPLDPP
Outline: as §1

ETS2 = target: T8, ETS2 (Homo sapiens, UniProt P15036 1-469); settings: protein: recombinant; tags: N-terminal GST; dsDNA, one strand shown
T8 sequence: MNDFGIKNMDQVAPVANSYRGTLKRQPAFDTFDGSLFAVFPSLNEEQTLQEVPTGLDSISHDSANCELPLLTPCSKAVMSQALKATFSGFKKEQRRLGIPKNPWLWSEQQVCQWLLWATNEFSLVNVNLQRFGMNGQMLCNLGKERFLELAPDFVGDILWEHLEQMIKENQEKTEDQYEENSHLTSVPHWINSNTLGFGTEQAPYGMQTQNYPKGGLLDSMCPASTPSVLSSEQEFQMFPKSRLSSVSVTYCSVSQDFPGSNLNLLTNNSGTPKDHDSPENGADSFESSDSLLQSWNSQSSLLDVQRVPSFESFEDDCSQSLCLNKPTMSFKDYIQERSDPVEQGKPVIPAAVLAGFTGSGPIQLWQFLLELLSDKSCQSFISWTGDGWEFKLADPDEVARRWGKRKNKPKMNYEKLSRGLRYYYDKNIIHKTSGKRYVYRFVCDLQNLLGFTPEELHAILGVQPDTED
Outline: as §1

SPDEF = target: T9, SPDEF (Homo sapiens, UniProt O95238 1-335); settings: protein: recombinant; tags: N-terminal GST; dsDNA, one strand shown
T9 sequence: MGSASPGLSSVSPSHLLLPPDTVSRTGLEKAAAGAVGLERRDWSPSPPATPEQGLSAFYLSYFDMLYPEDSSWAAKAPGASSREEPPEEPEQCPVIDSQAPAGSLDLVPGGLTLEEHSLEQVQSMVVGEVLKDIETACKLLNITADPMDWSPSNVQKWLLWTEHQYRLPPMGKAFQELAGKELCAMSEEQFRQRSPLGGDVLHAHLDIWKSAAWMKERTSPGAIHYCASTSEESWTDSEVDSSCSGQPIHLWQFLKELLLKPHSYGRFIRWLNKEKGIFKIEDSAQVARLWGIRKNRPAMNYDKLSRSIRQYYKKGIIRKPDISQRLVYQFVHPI
Outline: as §1

ETV7 = target: T10, ETV7 (Homo sapiens, UniProt Q9Y603 1-341); settings: protein: recombinant; tags: N-terminal GST; dsDNA, one strand shown
T10 sequence: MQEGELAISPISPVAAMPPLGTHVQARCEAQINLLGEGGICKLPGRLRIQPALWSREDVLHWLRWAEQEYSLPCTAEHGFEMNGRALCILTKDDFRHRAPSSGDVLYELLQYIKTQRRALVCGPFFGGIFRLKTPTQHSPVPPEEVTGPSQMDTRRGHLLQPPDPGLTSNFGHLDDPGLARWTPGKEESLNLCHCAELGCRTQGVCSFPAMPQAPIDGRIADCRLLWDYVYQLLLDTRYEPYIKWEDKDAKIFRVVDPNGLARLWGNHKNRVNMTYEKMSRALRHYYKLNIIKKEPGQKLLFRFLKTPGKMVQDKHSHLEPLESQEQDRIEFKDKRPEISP
Outline: as §1

ELF5 = target: T11, ELF5 (Homo sapiens, UniProt Q9UKW6-2 1-255); settings: protein: recombinant; tags: N-terminal GST; dsDNA, one strand shown
T11 sequence: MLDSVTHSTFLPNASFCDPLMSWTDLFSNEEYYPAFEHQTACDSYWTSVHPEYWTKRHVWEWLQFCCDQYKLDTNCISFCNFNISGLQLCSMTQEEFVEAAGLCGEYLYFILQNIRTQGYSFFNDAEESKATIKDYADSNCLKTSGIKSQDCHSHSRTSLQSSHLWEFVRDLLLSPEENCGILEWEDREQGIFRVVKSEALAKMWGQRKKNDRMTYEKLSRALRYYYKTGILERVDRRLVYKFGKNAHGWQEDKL
Outline: as §1

ETV3 = target: T12, ETV3 (Homo sapiens, UniProt P41162-2 1-143); settings: protein: recombinant; tags: N-terminal GST; dsDNA, one strand shown
T12 sequence: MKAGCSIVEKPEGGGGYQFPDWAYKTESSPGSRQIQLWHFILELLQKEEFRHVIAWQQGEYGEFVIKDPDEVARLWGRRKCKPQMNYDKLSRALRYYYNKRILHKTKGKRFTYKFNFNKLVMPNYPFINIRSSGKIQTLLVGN
Outline: as §1

ETV6 = ETV6 (Homo sapiens, UniProt P41212 1-452); settings: protein: recombinant; tags: N-terminal GST; dsDNA, one strand shown
Outline: as §1

Sequence of ETV5 (P41161 whole entry): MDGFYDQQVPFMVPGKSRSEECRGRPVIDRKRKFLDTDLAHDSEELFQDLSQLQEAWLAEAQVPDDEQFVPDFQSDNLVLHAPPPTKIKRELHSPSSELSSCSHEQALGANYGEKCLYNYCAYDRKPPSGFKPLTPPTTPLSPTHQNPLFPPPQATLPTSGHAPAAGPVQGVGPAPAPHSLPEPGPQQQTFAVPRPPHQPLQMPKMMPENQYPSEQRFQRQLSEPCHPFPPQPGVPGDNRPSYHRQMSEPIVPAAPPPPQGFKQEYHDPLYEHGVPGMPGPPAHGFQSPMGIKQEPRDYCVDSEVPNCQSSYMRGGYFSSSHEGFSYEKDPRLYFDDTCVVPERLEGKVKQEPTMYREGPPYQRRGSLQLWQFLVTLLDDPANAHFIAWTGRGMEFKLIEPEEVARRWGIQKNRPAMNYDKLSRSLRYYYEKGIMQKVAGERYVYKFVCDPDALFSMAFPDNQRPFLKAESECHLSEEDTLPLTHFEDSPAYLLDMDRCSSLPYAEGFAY
Sequence of ETV1 (P50549 whole entry): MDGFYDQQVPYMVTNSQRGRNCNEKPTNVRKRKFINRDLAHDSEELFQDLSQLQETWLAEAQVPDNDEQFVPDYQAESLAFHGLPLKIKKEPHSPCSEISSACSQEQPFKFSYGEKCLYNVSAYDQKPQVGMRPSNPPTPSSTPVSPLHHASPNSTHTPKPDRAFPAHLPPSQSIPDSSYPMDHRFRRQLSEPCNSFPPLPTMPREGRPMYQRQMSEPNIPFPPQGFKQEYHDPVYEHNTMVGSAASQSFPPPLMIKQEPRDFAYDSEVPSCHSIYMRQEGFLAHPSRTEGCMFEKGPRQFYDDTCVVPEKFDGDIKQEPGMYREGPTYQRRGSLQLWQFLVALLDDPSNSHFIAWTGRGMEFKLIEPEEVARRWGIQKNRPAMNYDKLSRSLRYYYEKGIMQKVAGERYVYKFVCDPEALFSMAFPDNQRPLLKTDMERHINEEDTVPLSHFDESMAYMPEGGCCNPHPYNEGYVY
Sequence of CRX (O43186 whole entry): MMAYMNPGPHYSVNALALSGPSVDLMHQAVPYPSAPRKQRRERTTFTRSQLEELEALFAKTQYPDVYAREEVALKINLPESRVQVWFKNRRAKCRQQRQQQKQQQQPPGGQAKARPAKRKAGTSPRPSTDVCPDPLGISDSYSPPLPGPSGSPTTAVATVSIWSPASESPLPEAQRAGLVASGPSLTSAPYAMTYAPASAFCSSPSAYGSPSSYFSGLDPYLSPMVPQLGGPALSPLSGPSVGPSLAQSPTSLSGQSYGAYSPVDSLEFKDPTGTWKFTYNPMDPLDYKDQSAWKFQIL
Sequence of ELF4 (Q99607 whole entry): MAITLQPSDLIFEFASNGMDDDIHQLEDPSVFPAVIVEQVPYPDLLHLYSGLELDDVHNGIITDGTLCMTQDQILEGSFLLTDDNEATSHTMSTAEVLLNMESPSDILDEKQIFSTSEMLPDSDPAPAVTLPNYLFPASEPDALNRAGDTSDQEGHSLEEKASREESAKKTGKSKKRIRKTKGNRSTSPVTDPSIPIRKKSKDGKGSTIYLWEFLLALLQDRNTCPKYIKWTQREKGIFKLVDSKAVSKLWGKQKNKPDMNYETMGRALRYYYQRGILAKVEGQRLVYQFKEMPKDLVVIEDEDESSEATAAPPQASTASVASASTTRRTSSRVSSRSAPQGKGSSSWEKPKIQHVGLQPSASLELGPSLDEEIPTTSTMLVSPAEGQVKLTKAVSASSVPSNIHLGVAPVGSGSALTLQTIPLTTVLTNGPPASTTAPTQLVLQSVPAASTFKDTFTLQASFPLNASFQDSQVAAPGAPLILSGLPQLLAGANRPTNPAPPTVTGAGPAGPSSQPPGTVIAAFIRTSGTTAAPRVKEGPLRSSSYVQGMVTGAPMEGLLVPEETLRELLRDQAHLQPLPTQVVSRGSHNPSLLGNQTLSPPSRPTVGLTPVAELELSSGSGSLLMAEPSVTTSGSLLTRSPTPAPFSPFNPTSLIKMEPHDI
Sequence of HSF1 (Q00613 whole entry): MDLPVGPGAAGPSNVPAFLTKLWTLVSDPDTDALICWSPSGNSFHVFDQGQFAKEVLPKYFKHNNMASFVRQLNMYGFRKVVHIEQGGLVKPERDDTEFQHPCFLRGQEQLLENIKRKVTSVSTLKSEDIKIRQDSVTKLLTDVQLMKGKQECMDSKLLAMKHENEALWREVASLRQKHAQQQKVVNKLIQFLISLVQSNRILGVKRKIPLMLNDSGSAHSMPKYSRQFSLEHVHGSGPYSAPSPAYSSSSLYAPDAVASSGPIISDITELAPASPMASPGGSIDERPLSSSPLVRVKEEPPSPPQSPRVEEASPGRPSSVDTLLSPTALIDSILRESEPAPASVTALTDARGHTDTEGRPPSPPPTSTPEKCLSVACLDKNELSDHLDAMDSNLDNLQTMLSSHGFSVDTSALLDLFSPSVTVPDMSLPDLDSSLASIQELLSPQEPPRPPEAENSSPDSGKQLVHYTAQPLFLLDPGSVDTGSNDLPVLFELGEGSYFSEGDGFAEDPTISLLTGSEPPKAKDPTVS
Sequence of ETV6 (P41212 whole entry): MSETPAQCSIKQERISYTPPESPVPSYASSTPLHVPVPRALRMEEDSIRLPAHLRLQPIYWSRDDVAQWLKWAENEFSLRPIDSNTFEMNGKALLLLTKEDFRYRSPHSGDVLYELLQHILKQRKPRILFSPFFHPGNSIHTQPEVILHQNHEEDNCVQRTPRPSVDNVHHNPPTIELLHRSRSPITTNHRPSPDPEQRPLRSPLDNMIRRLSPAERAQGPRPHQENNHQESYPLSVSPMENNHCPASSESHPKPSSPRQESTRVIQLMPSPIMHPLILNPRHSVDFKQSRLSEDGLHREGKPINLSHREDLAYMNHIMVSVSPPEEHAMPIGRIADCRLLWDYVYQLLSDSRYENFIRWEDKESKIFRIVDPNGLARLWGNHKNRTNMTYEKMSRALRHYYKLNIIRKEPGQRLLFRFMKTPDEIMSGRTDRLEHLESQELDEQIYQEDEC

CCTTAG
binding signal (FEV): 1.28 fold enrichment (6-mer frequency, TF over GST control) | binding signal (ETV5): 1.18 fold enrichment (6-mer frequency, TF over GST control) | binding signal (HSF1): 1.2 fold enrichment (6-mer frequency, TF over GST control) | binding signal (SPIC): 1.36 fold enrichment (6-mer frequency, TF over GST control) | binding signal (ELF4): 1.34 fold enrichment (6-mer frequency, TF over GST control) | binding signal (ELK4): 1.34 fold enrichment (6-mer frequency, TF over GST control) | binding signal (ETV2): 1.32 fold enrichment (6-mer frequency, TF over GST control) | binding signal (ELF3): 1.05 fold enrichment (6-mer frequency, TF over GST control) | binding signal (CRX): 1.28 fold enrichment (6-mer frequency, TF over GST control) | binding signal (ETV1): 1.22 fold enrichment (6-mer frequency, TF over GST control) | binding signal (ERF): 1.22 fold enrichment (6-mer frequency, TF over GST control) | binding signal (ETV3L): 1.26 fold enrichment (6-mer frequency, TF over GST control) | binding signal (ETS2): 1.27 fold enrichment (6-mer frequency, TF over GST control) | binding signal (SPDEF): 1.24 fold enrichment (6-mer frequency, TF over GST control) | binding signal (ETV7): 1.21 fold enrichment (6-mer frequency, TF over GST control) | binding signal (ELF5): 1.29 fold enrichment (6-mer frequency, TF over GST control) | binding signal (ETV3): 1.27 fold enrichment (6-mer frequency, TF over GST control) | binding signal (ETV6): 1.23 fold enrichment (6-mer frequency, TF over GST control)
